These results are taken from ChEMBL document CHEMBL2218924, “A broad activity screen in support of a chemogenomic map for kinase signalling research and drug discovery” (Biochem J, 2013).

For assay [1], the target named is T1, Ephrin type-A receptor 3 (Homo sapiens) (UniProt P29320).
T1 sequence (whole entry): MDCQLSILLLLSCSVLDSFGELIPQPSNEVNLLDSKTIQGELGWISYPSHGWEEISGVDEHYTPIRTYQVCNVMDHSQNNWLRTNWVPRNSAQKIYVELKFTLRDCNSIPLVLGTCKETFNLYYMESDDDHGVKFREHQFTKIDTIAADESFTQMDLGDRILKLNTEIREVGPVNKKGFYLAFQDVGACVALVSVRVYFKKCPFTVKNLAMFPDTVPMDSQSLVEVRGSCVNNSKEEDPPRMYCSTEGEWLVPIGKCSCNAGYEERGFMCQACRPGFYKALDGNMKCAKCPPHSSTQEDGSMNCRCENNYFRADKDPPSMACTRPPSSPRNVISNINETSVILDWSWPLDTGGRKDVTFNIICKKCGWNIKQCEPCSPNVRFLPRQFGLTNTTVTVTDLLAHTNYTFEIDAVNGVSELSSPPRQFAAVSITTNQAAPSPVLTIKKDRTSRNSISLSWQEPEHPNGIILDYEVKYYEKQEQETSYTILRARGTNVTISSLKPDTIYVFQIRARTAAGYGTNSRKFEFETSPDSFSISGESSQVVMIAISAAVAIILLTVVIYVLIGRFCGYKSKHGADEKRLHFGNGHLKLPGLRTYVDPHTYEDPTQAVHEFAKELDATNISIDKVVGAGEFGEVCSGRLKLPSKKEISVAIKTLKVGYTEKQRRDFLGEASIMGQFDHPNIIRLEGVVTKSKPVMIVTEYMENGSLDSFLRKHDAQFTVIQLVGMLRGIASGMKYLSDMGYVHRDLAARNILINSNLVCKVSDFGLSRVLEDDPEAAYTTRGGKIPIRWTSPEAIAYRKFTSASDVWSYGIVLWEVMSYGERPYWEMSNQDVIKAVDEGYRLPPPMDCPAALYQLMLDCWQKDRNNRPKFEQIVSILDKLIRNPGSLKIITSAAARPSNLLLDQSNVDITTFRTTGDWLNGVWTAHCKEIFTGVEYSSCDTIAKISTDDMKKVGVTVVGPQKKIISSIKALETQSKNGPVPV
The note with it: at 10 µM.

The target of assay [2] is Ephrin type-A receptor 4 (Homo sapiens) (UniProt P54764). The note with it: at 10 µM.
Assay [3] has as its target Ephrin type-A receptor 7 (Homo sapiens) (UniProt Q15375). The note with it: at 1 µM.
The target is the same in assay [4]. The settings on record: at 10 µM.
The target in assay [5] is T2, Ephrin type-A receptor 8 (Homo sapiens) (UniProt P29322).
T2 sequence (whole entry): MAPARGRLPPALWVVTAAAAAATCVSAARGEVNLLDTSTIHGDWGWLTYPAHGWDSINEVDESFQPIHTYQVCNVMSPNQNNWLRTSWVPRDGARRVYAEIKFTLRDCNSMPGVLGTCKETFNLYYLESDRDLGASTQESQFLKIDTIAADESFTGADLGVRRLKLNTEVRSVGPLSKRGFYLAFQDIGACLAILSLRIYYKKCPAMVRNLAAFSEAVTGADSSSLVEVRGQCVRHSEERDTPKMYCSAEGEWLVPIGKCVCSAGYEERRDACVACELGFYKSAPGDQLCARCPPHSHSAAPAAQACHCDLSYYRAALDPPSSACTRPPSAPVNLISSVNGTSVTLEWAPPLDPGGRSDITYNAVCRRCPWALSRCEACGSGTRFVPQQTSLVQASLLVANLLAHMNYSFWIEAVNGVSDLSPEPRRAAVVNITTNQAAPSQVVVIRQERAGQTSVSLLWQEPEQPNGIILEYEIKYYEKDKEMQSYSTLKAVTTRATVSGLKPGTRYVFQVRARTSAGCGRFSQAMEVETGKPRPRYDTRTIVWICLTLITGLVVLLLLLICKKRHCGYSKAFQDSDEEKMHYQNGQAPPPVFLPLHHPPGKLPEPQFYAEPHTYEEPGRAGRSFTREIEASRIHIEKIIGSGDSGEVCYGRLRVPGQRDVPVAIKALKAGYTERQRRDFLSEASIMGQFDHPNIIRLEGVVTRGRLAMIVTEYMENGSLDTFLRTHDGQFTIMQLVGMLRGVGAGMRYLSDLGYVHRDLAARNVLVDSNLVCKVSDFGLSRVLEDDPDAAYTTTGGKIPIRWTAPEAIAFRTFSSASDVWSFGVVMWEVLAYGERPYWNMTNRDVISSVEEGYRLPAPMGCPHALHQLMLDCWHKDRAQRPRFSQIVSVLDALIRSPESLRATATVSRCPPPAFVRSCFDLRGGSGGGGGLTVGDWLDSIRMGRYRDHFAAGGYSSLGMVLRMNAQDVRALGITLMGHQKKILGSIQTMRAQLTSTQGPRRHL
The settings on record: at 1 µM.

In assay [6] the target is T2, Ephrin type-A receptor 8 (Homo sapiens). The settings on record: at 10 µM.
Assay [7] addresses T3, Ephrin type-B receptor 1 (Homo sapiens) (UniProt P54762).
T3 sequence (whole entry): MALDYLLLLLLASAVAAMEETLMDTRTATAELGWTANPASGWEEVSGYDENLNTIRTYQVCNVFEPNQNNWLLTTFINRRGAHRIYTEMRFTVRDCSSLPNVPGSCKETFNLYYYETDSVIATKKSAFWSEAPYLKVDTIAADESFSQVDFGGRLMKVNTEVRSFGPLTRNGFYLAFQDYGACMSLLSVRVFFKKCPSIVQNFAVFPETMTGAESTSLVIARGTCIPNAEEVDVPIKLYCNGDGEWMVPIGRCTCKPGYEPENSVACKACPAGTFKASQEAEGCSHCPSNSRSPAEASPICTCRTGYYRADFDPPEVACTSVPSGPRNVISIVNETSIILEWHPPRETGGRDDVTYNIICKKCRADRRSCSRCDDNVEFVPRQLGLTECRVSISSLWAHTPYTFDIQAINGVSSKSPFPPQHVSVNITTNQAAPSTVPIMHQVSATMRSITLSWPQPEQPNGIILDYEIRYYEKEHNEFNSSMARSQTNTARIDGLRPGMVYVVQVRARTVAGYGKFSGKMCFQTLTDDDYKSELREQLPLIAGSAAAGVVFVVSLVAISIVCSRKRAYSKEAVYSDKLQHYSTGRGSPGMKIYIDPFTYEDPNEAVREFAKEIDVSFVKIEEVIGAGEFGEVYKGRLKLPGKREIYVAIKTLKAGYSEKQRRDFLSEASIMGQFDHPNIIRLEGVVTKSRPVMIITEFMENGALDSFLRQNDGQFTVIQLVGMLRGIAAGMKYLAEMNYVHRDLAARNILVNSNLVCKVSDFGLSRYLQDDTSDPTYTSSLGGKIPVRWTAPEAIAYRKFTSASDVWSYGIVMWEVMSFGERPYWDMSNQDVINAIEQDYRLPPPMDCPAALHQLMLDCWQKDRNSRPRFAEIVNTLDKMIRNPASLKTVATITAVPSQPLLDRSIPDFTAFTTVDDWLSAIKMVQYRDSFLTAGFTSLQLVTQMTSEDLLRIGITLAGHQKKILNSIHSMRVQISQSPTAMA
The settings on record: at 1 µM.

Assay [8] concerns the target T3, Ephrin type-B receptor 1 (Homo sapiens). The note with it: at 10 µM.
For assay [9], the target named is T4, Ephrin type-B receptor 2 (Homo sapiens) (UniProt P29323).
T4 sequence (whole entry): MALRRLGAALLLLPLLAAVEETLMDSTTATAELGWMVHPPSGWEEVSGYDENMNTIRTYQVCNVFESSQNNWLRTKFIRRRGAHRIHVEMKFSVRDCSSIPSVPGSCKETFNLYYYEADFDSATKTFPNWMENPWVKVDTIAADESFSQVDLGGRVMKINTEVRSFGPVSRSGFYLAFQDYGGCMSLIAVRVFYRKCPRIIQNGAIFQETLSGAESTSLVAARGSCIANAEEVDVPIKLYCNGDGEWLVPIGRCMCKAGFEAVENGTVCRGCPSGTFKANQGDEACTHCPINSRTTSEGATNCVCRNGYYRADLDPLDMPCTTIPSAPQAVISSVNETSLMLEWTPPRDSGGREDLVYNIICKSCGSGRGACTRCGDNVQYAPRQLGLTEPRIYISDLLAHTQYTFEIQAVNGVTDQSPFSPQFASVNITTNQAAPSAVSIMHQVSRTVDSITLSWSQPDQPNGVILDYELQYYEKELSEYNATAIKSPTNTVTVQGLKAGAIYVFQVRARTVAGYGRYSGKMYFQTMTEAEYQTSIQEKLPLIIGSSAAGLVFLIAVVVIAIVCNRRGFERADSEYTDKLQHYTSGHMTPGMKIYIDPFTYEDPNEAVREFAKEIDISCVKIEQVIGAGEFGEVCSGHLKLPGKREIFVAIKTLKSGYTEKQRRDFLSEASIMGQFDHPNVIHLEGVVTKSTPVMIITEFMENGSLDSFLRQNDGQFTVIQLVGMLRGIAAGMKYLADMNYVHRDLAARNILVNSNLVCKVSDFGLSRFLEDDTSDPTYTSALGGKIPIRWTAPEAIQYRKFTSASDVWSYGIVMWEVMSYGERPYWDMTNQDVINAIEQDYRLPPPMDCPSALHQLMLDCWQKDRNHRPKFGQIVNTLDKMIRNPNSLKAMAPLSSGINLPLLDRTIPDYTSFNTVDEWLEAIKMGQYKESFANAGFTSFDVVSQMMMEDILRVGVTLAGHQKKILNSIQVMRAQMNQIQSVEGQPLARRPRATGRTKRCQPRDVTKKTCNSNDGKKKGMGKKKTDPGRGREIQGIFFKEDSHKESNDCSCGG
The note with it: at 1 µM.

Assay [10] deals with T4, Ephrin type-B receptor 2 (Homo sapiens). The settings on record: at 10 µM.
For assay [11], the target named is T5, Ephrin type-B receptor 3 (Homo sapiens) (UniProt P54753).
T5 sequence (whole entry): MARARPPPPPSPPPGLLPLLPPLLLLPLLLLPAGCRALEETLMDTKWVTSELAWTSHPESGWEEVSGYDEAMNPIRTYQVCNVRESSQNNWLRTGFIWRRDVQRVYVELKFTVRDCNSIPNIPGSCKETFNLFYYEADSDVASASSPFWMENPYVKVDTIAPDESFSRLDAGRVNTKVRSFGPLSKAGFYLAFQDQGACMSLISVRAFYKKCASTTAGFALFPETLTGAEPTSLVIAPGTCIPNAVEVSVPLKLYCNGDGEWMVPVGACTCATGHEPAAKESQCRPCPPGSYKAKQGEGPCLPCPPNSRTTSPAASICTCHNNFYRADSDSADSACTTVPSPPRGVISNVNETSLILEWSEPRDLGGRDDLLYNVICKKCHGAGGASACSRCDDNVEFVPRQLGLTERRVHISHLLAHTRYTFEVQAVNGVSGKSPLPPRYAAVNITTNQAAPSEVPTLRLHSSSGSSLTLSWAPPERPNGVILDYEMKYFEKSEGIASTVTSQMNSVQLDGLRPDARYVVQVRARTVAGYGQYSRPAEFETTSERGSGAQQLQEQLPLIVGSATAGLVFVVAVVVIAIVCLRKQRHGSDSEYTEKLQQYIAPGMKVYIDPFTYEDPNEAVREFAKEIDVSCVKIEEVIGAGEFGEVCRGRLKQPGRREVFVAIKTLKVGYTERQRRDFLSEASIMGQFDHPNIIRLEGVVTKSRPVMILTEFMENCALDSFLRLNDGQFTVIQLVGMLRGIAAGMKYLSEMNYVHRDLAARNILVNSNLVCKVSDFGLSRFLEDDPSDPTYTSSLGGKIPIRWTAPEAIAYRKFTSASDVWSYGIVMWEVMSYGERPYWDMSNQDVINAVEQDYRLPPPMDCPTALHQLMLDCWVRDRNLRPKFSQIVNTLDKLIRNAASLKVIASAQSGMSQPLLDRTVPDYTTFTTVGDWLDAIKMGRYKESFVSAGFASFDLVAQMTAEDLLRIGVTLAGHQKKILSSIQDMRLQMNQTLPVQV
The settings on record: at 1 µM.

The target in assay [12] is T5, Ephrin type-B receptor 3 (Homo sapiens). The settings on record: at 10 µM.
Assay [13] has as its target T6, Ephrin type-B receptor 4 (Homo sapiens) (UniProt P54760).
T6 sequence (whole entry): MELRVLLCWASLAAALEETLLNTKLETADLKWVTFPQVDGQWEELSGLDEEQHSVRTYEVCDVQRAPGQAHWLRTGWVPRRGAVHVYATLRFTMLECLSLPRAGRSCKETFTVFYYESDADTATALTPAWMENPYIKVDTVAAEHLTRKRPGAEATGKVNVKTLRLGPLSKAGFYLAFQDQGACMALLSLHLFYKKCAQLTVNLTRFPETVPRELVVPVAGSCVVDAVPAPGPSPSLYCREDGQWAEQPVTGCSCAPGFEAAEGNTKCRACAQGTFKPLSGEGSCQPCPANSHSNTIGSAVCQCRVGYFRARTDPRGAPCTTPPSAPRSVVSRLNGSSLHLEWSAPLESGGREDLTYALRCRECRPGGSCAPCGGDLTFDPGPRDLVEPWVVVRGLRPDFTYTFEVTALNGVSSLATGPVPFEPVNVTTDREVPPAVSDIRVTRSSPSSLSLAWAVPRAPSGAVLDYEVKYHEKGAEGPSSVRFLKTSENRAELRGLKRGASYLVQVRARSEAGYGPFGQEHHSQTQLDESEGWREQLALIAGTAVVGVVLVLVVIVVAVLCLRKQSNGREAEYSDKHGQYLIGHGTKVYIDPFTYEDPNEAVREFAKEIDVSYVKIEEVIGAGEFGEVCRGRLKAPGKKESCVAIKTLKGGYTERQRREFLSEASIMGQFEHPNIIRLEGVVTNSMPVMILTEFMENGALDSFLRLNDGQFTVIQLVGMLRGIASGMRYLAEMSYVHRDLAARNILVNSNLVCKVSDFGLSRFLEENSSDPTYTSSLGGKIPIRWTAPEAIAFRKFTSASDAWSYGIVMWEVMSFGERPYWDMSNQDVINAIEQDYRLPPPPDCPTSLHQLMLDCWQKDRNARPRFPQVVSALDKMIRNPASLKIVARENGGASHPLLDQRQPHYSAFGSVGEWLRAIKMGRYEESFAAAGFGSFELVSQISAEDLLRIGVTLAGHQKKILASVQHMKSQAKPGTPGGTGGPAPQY
The settings on record: at 1 µM.

Assay [14] concerns the target T6, Ephrin type-B receptor 4 (Homo sapiens). The note with it: at 10 µM.
For assay [15], the target named is Receptor tyrosine-protein kinase erbB-4 (Homo sapiens) (UniProt Q15303). The note with it: at 1 µM.
Assay [16] shares this target. The settings on record: at 10 µM.
The target in assay [17] is Focal adhesion kinase 1 (Homo sapiens) (UniProt Q05397). The settings on record: at 1 µM.
Focal adhesion kinase 1 (Homo sapiens), sequence (Q05397 2-1052 limits assumed): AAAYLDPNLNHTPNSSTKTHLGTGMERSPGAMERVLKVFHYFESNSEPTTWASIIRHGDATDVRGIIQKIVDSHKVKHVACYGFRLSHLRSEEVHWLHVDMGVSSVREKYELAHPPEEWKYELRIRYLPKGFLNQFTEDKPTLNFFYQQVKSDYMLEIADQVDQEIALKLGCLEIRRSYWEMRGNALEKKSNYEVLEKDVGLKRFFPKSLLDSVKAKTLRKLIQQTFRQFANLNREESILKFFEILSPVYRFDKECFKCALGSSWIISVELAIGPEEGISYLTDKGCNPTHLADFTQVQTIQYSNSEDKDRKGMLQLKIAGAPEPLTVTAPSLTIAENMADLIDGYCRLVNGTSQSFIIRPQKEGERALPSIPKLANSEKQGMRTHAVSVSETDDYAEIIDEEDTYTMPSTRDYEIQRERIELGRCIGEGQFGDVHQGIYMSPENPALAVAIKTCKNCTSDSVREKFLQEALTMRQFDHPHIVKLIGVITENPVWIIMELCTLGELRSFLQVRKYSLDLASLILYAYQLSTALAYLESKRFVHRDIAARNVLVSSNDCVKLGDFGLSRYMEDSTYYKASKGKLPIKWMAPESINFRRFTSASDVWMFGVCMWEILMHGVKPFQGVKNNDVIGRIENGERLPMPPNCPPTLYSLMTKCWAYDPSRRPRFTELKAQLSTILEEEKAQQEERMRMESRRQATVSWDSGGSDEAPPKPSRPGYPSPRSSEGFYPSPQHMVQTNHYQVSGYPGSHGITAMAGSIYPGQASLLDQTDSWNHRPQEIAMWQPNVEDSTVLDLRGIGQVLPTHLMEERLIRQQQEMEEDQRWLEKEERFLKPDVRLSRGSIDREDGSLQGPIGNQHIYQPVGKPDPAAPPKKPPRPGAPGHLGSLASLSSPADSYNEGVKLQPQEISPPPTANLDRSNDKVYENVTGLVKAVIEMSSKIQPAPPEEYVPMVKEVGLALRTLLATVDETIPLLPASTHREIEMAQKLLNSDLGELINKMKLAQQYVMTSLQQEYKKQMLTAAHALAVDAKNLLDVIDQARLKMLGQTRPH

Ephrin type-A receptor 7 (Homo sapiens), sequence (Q15375 28-998 limits assumed): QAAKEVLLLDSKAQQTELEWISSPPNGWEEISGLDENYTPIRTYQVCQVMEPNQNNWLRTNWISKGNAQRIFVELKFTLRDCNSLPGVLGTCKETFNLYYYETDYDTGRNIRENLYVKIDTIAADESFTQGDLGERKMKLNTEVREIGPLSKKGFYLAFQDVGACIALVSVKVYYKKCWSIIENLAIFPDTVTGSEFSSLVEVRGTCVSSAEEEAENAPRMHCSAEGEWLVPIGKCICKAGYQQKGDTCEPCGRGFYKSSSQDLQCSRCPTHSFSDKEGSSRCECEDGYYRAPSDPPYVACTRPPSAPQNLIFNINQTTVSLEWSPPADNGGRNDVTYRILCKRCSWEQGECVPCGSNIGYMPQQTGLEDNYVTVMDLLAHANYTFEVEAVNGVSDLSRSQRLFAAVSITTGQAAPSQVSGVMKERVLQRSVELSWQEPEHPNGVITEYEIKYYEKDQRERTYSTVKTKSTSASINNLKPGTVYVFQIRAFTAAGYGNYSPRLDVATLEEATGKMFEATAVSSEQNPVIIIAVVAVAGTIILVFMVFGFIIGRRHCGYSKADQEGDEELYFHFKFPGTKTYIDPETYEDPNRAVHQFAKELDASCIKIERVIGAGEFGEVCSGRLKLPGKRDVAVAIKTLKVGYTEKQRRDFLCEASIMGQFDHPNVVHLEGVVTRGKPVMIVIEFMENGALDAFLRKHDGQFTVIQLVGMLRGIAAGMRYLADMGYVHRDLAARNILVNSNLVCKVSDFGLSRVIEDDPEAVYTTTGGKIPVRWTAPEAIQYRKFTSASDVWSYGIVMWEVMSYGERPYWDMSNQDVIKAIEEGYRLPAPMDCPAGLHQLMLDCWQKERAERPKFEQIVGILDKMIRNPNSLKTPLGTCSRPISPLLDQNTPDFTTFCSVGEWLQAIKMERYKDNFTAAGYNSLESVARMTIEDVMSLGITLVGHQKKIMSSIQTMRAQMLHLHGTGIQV
Receptor tyrosine-protein kinase erbB-4 (Homo sapiens), sequence (Q15303 whole entry): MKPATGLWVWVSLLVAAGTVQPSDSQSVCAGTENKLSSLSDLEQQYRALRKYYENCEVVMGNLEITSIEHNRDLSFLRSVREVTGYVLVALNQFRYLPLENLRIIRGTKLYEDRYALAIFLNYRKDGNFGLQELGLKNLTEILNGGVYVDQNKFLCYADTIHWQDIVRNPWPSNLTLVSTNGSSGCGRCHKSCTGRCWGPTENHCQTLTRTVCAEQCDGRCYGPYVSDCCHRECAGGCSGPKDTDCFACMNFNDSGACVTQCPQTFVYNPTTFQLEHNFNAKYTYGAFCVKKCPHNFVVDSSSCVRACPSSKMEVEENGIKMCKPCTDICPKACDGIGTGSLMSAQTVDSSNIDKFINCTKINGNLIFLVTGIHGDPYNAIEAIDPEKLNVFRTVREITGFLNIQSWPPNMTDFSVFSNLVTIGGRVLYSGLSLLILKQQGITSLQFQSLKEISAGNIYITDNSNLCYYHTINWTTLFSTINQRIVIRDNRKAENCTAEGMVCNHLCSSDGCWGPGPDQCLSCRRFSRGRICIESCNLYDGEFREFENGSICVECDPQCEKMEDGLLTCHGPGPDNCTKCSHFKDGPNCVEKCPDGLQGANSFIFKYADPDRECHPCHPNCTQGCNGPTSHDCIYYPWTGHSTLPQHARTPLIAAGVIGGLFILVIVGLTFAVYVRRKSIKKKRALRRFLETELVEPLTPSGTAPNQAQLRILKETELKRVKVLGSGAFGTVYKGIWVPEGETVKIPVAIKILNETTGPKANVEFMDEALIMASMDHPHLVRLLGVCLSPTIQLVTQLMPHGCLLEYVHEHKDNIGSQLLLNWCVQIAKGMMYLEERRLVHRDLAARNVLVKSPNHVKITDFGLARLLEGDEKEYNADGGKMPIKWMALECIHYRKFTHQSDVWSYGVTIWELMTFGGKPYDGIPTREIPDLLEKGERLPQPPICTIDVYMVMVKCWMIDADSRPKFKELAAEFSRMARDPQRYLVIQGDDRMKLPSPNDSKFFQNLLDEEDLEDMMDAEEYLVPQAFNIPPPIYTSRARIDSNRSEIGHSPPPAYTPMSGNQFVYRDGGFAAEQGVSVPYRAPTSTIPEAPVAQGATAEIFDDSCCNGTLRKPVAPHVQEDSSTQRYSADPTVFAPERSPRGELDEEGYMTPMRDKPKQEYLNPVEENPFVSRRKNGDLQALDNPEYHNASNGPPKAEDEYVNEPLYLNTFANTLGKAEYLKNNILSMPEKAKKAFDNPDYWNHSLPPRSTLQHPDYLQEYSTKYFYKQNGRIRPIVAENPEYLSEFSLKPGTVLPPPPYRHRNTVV
Ephrin type-A receptor 4 (Homo sapiens), sequence (P54764 whole entry): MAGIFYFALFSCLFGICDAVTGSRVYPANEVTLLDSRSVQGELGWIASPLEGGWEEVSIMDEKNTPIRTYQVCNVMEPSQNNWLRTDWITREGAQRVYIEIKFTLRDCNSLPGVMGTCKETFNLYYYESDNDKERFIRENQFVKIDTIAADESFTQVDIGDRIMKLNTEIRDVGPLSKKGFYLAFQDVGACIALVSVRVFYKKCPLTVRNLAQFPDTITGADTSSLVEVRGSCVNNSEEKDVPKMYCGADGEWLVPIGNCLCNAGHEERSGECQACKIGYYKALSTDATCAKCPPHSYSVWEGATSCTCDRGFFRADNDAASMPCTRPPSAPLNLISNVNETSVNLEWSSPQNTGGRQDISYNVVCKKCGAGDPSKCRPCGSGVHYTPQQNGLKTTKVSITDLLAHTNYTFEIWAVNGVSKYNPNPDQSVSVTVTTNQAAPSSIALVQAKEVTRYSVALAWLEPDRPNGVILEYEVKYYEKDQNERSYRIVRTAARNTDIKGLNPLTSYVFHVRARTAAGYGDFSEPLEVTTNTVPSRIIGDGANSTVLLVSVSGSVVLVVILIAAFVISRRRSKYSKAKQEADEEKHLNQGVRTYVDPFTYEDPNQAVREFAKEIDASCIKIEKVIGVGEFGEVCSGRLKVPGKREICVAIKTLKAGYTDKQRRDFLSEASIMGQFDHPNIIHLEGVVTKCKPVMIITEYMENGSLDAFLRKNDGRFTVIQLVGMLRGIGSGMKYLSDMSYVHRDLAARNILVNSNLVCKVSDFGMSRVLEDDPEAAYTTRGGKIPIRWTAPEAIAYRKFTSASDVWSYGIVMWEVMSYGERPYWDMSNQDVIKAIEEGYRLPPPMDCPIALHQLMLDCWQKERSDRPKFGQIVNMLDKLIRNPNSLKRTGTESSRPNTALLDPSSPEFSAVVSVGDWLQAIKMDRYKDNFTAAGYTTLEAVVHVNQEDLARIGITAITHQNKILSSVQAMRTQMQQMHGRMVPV

One may read the residual activity as the signal under treatment as a percentage of the control signal. Consider `CCN(CC)C(=O)c1ccc(Nc2nc(OCC3CCCCC3)c3nc[nH]c3n2)cc1`, for which the residual activity was found to be 60% in assay [1]; 73% in assay [2]; 71% in assay [3]; 7% in [4]; 97% in assay [5]; 64% in [6]. In addition, the residual activity in [7] is 68%; in assay [8], 4%; in assay [9], 103%; in [10], 32%; in assay [11] it was 102% (inactive); in assay [12] it was 52%. In addition, the residual activity in assay [13] amounted to 72%; in assay [14] it was 12%; in assay [15], 74%; in assay [16], 34%; in assay [17] it was 72%.
